According to PubChem BioAssay AID1851 (National Center for Advancing Translational Sciences (NCATS), 2009):
Where “and” joins values, the source holds several entries; their conditions need not be identical. Identical values can stand only once. Among all 16,000 compounds or so, about 5,800 (36%) were called active. About 23% were inconclusive and are not listed. Calls follow the shape of the dose curve; as a rule, active = well fitted curve in the direction sought with a large enough effect; inconclusive = small, poorly fitted or top-dose-only effect, or effect the other way; inactive = no such curve, though single readings can be large or run the other way. This is one part of the list. The source holds several records for some structures; these can differ, active in one and inactive in another.

target: Cytochrome P450 2C19 (Homo sapiens) (UniProt P33261); assay: Cytochrome panel assay with activity outcomes; details: recombinant CYP, pro-luciferin dealkylation, luminescence, p450-cyp2c19; series mostly up to 57.1 µM
Sequence (P33261 whole entry, looked up): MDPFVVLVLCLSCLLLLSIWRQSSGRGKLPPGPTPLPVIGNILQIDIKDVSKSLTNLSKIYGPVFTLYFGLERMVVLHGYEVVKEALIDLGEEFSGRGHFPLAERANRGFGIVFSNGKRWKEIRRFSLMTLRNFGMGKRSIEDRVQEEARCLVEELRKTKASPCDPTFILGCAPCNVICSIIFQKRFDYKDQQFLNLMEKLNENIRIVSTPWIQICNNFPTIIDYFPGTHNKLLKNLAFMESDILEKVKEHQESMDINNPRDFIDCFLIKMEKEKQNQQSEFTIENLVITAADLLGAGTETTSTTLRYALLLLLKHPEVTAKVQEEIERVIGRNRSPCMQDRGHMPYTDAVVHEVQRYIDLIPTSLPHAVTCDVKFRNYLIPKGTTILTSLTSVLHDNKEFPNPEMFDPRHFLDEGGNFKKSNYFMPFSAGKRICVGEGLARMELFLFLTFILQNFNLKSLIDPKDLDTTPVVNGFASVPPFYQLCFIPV
% is scaled to controls: 0 for no effect and ±100 for the full control effect.

AC50, inactive:
Cn1nc(C(=O)NC2CCCCC2)c2ccccc2c1=O
CC(=O)OCC1=C(C(=O)O)N2C(=O)[C@@H](NC(=O)CSc3ccncc3)[C@@H]2SC1
COc1ccc(-n2c(C)n[nH]c2=O)cc1
C#CC[N+](CC)(CC)CC#Cc1cccc(Cl)c1
CC(C)NC[C@@H](O)COc1ccc(CCOCC2CC2)cc1
Cc1cnc(CNc2cc(-c3cccc(C#N)c3)ncn2)cn1
CCOc1ccc(NC(=O)c2ccc(OC)cc2)cc1
Cc1ccc(C(=O)c2ccc(CC(=O)O)n2C)cc1
Cc1noc(C)c1C(=O)N1CCC2(CCN(Cc3cc(C(F)(F)F)cc(C(F)(F)F)c3)CC2)CC1
c1ccc(C(c2ccccc2)N2CC3(CCNCC3)C2)cc1
N[C@@H](CCCP(=O)(O)O)C(=O)O
Cc1ccccc1CNc1ncnc2c1ncn2[C@@H]1O[C@@H](CO)[C@H](O)[C@@H]1O
O=C(OC(C(=O)O)C(OC(=O)c1ccccc1)C(=O)NCc1ccccc1)c1ccccc1 (configuration not stated)
CN(C)CC[C@H](c1ccc(Br)cc1)c1ccccn1
COc1ccc(C(=O)OC(C)CN2CCN(C)CC2)cc1OC (configuration not stated)
Cc1[nH]c2ccccc2c1/C=C/c1cc[n+](C)cc1
COc1ccc(-n2c(=O)c(-c3ccccc3)nc3cnc(N4CCNCC4)nc32)cc1
Fc1ccc(CN(C2=NCCN2)c2c(Cl)cccc2Cl)cc1
CC(=O)N(O)CCCCCNC(=O)CCC(=O)N(O)CCCCCNC(=O)CCC(=O)N(O)CCCCCN
COCC(=O)N1CCC2(CC1)CCN(C(=O)NC(C)C)CC2
N#Cc1cccc(NC(=O)N2CCCC3(CCN(C(=O)c4cnccn4)CC3)C2)c1
CS(=O)(=O)N1CCC2(CC1)CN(C(=O)Nc1ccccc1)C2

AC50, inactive and 5.01 µM (active):
Clc1cccc(Cl)c1NC1=NCCN1

AC50, active:
C/C(=N\NC(=O)Cc1ccc(Cl)cc1)c1ccccn1 5.01 µM
Cn1ncc2c(NCCc3ccccc3)nc(Cl)nc21 0.126 µM
COc1ccc(C=O)cc1COc1ccc(C)cc1[N+](=O)[O-] 2.24 µM
CCS(=O)(=O)N1CCN(c2c(Cl)cccc2[N+](=O)[O-])CC1 10 µM
COCC(=O)N1CCC2(CCN(Cc3ccncc3)CC2)CC1 0.0251 µM
Cc1cc(C)c2c(-n3cccc3)n[nH]c2n1 5.01 µM
CSc1cccc(NC(=O)Nc2ccc(Cl)cc2)c1 2 µM
CCSc1nnc(NC(=O)COc2ccc3ccccc3c2)s1 0.282 µM
CC(=O)Nc1sc2c(c1CN1CCN(C)CC1)CCCC2 6.31 µM
COc1ccc2cc(C(=O)CCC(=O)O)ccc2c1 2 µM
FC(F)(F)c1nc2ccccc2nc1N/N=C/c1ccc(Cl)cc1 3.55 µM
Cc1cc(C)c(S(C)(=O)=O)c(Oc2ccc(C(C)(C)C)cc2)n1 7.94 µM
COc1ccc2[nH]cc(CCNc3cc(-c4ccccc4OC)ncn3)c2c1 3.16 µM
S=C1SCN(Cc2ccccn2)CN1Cc1ccco1 2.24 µM
COc1ccc(N2CCN(C(=S)Nc3cc(C)ccc3C)CC2)cc1 5.62 µM
Cc1ccc2c(CC(=O)OCc3cc(=O)n4c(n3)sc3ccccc34)coc2c1 7.08 µM
N=C(N)c1ccc(N=Nc2c(O)ccc3c2[nH]c2ccccc23)cc1 1.26 µM
CCCn1nc2cc(C(=O)NCCCCc3ccccc3)ccc2c1OCC 6.31 µM
COC(=O)c1cc(/C=C/c2ccccc2)on1 35.5 µM
Cc1cccc(OCCn2c(-c3ccco3)nc3ccccc32)c1 1.58 µM
COc1ccc(C(=O)NCC(c2ccc(F)cc2)N2CCOCC2)cc1S(=O)(=O)N1CCCC1 (configuration not stated) 6.31 µM
CN(Cc1ccco1)c1nc(-c2ccc3c(c2)OCO3)nc2ccccc12 7.94 µM
COc1ccc(CNC(=O)c2cnc(C)cn2)cc1 14.1 µM
C/C(=N\NC(=O)c1ccc(Cl)cc1)c1cccc(NC(=O)C(C)C)c1 17.8 µM
O=C1CS/C(=C\[N+](=O)[O-])N1c1ccc(OC(F)(F)F)cc1 3.98 µM
COc1ccccc1OCC(=O)N/N=C1/SCC(=O)N1Cc1ccccc1 14.1 µM
COc1ccc(CNc2ccnc(-c3cccc(C#N)c3)n2)c(OC)c1 3.98 µM

activity, negative = inhibition, inactive:
CCOC(=O)N/N=C1/C[C@@H](O)[C@@H](O)[C@@H]2[C@@H]3C(=O)N(Cc4ccccc4)C(=O)[C@H]3CC[C@@H]12 11.9% [at 11.4 µM]
Nc1nc(-c2ccc3ccccc3c2)cc(-c2cc(-c3ccc4ccccc4c3)nc(N)n2)n1 10.1% [at 11.4 µM]
O=C1C[C@@H](O)[C@@H](O)[C@H]2[C@@H]3C(=O)N(Cc4ccccc4)C(=O)[C@@H]3CC[C@H]12 -9.62% [at 11.4 µM] and 25.4% [at 11.4 µM]
O=C(O)/C=C(/C(=O)O)[C@]12CCN3CC4=CCO[C@@H]5CC(=O)N[C@@H]1[C@H]5[C@H]4C[C@H]32 -10% [at 11.4 µM]
CC1(C)[C@@H]2CC[C@]1(C)[C@@H](OC(=O)CSC#N)C2 -26.6% [at 11.4 µM]
CO[C@@H]1/C=C\CC(=O)N[C@@H](C)C(=O)OC[C@@H](OC)[C@H](C)/C=C\CC(=O)OC[C@H]1C -30.6% [at 11.4 µM]
C=C[C@]1(C)C[C@H](OC(=O)CO)[C@]2(C)C3C(=O)CC[C@]3(CC[C@H]2C)[C@H](C)[C@H]1O (some centres not stated) -15.4% [at 11.4 µM]
